Assay outcomes: PubChem BioAssay, National Center for Advancing Translational Sciences (NCATS)
A selection: hits, their analogues and other compounds. The true share with any hit is near 7.8%.
Vaccinia Venus = inhibitors of vaccinia virus (Venus reporter). Vaccinia virus Venus reporter expression, fluorescence. Potency, µM (doses to about 36.5 µM), for the others: top-dose activity change, negative = inhibition, usual class: inhibitors. 330,000 compounds, 0.46% hits. AID 720580; calls by dose curve; tested in A549 cells; note: potency is the fitted concentration of half-maximal effect; nearly all actives have a fitted effect of over 30% in size
MARV entry inh = inhibitors of Marburg virus binding or cell entry; Potency, µM (titrated, usually from 37.8 µM), without a hit: at the highest dose activity change, negative = inhibition, actives largely listed as inhibitors; 300,000 compounds, 1.8% hits; Marburg virus pseudotyped entry inhibition, cell reporter; AID 540276; calls by dose curve; tested in HEK293 cells; note: potency is the fitted concentration of half-maximal effect
LASV entry inh = blocks Lassa virus binding to or entry into cells; Lassa virus pseudotype entry inhibition, cell reporter; Potency, µM (titrated, usually from 37.9 µM), for the others: at the top dose activity change, negative = inhibition, actives largely listed as inhibitors; 300,000 compounds, 1.2% hits; AID 540256; calls by dose curve; tested in HEK293 cells; note: potency is the fitted concentration of half-maximal effect; nearly all actives have a fitted effect of over 50% in size
HCV inhibitor = HCV inhibition | Huh7.5.1 HCVcc-Cre infection, luciferase reporter, 44 h | Potency, µM (highest dose often 41.8 µM), for the others: at the top dose activity change, negative = inhibition, most hits filed as inhibitors | 340,000 compounds, 3.4% hits; active = well fitted inhibition curve with a large enough effect; inconclusive = small, poorly fitted or top-dose-only effect, or another doubt; inactive = no such curve, though single readings can be large or run the other way; note: potency is the fitted concentration of half-maximal effect
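Seed cells (1,000/well) for 4 h; treat with compound and infect with HCVcc-Cre, moi about 0.5. Incubate 44 h, then detect luciferase activity.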
Vaccinia mCherry = inhibitors of vaccinia virus infection (mCherry reporter signal) | Vaccinia virus mCherry reporter infection, fluorescence | Potency, µM (top dose mostly 36.5 µM), for inactives: at the highest dose activity change, negative = inhibition, most hits filed as inhibitors | 310,000 compounds, 0.63% hits | AID 720579; calls by dose curve; tested in A549 cells; note: potency is the fitted concentration of half-maximal effect; nearly all actives have a fitted effect of over 35% in size
HCMV inh = human cytomegalovirus inhibition; 410,000 compounds, 4.5% hits; HFF cells, HCMV-luciferase reporter, 72 h; stronger effect = lower value; activity change, negative = inhibition, % at 57.5 µM; in the data active = activity change below about -60%; inconclusive = no clear call, values can overlap the other calls; inactive = above about -39%
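Compounds were evaluated in HFFs infected with an HCMV luciferase reporter virus (MOI 1 PFU/cell). Luciferase in lysates collected 72 h post infection served as the replication measure.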
Active calls of the source: *; ! = not active in a repeat; [ ] = dose if it differs, or a comment. % is set by controls: 0 for no effect and ±100 for the full control effect.

CCCc1ccc(S(=O)(=O)NCCc2ccncc2)cc1 was read as Vaccinia Venus -24%, MARV entry inh -17%[46.1 µM], LASV entry inh inconclusive, HCV inhibitor inconclusive, Vaccinia mCherry -27% and HCMV inh -31.
Screening O=C(C1CC(=O)N(c2ccc3c(c2)OCCO3)C1)N1CCN(c2ccccc2O)CC1 (stereo not given) returned HCV inhibitor inconclusive and HCMV inh 20.
Screening CCCSc1ccc2nc(-c3ccccc3)cn2c1 returned Vaccinia Venus -14%, MARV entry inh inconclusive, LASV entry inh 2.2µM*, HCV inhibitor inconclusive, Vaccinia mCherry -21% and HCMV inh -64*.
COc1ccc(CNc2ncnc3c2[nH]c2ccccc23)cc1 was read as Vaccinia Venus -21%[7.34 µM], MARV entry inh inconclusive, LASV entry inh inconclusive, HCV inhibitor 5µM*, Vaccinia mCherry -4%[7.34 µM] and HCMV inh -72*.
Screening Cc1ccc(NC2(c3nnnn3-c3c(C)cccc3C)CCCCC2)cc1 returned Vaccinia Venus -15%, MARV entry inh inconclusive, LASV entry inh inconclusive, HCV inhibitor inconclusive, Vaccinia mCherry -18% and HCMV inh -74*.
For CCNC(=O)C1CCCN(C(=O)c2ccccc2OC(F)(F)F)CC1 (stereo not given) the results were Vaccinia Venus -4%, Vaccinia mCherry 37% and HCMV inh -9.
Screening O=C(NC(=S)NNC(=O)c1ccccc1O)c1ccc([N+](=O)[O-])cc1 returned Vaccinia Venus -10%, HCV inhibitor inconclusive, Vaccinia mCherry -9% and HCMV inh -70*.
`CCN(Cc1ccccc1)C(c1ccc(C)cc1)c1nnnn1C(C)(C)CC` (stereo not given) gave Vaccinia Venus -15%, MARV entry inh inconclusive, LASV entry inh inconclusive, HCV inhibitor 10µM*, Vaccinia mCherry -21% and HCMV inh -23.
`COc1ccc(NC(=S)NC(NC(=O)c2cccc3ccccc23)C(Cl)(Cl)Cl)c([N+](=O)[O-])c1` (stereo not given) gave Vaccinia Venus -21%, MARV entry inh inconclusive, LASV entry inh -14%, HCV inhibitor 10µM*, Vaccinia mCherry -20% and HCMV inh -17.
Screening S=C(NCCCc1cnc[nH]1)NCCCN(Cc1ccc(Cl)cc1)c1ncc(Br)cn1 returned Vaccinia Venus inconclusive and Vaccinia mCherry -25%.
`CCN(CC)C(=O)CSC1=C(C#N)C(c2cccs2)C=C(C)N1` (stereo not given) gave Vaccinia Venus -10%, MARV entry inh 7.9µM*, LASV entry inh inconclusive, HCV inhibitor -25% and HCMV inh -16.
Screening O=C(Nc1ccccc1F)N1CC(=O)N2[C@H](CO)[C@H](c3ccc(Br)cc3)[C@@H]2C1 returned HCMV inh 18.
Cc1ccc(-c2nc(CSc3nnc(C)n4c3cc3occc34)c(C)o2)cc1 was read as Vaccinia Venus -13%, LASV entry inh -5%[46.1 µM], Vaccinia mCherry -12% and HCMV inh -9.
`COCCn1c(C)cc(C2=NNC(=Nc3ccccc3F)SC2)c1C` gave Vaccinia Venus -7%, MARV entry inh inconclusive, LASV entry inh 2µM*, HCV inhibitor -19%, Vaccinia mCherry -15% and HCMV inh -73*.
Screening CCn1c2ccccc2c2cc(NC(=O)c3cc(C)on3)ccc21 returned Vaccinia Venus inconclusive, MARV entry inh inconclusive, LASV entry inh inconclusive, HCV inhibitor 14µM*, Vaccinia mCherry -28% and HCMV inh -32.
COc1ccccc1CCN1CCCC(CN(C)CC(C)(C)CO)C1 (stereo not given) was read as Vaccinia Venus -11%, MARV entry inh 13µM*, LASV entry inh inconclusive, HCV inhibitor 13%, Vaccinia mCherry -13% and HCMV inh 51.
For Clc1ccc(CN2CCN(c3ncnc4scc(-c5cccs5)c34)CC2)cc1 the results were MARV entry inh inconclusive, LASV entry inh inconclusive, HCV inhibitor inconclusive and HCMV inh -98*.
For CCCc1ccc(C(=O)O/N=C(\N)c2ccccn2)cc1 the results were Vaccinia Venus -6%, MARV entry inh 11µM*, LASV entry inh 1.4µM*, HCV inhibitor 1%, Vaccinia mCherry -10% and HCMV inh -70*.
For COc1ccc(/C=C/C(=O)c2cc(F)ccc2OC(=O)c2ccccc2)cc1OC the results were Vaccinia Venus inconclusive, MARV entry inh inconclusive, LASV entry inh inconclusive, HCV inhibitor inconclusive, Vaccinia mCherry inconclusive and HCMV inh -97*.
For COc1cc2c(cc1OC)C(c1oc(-c3ccc(-c4cc(Cl)ccc4Cl)o3)cc1C)=NCC2 the results were Vaccinia Venus -14% and Vaccinia mCherry -14%.
Screening COc1ccc(N=C(N)SCc2ccccn2)cc1 returned Vaccinia Venus 11µM*, MARV entry inh -23%, LASV entry inh inconclusive, HCV inhibitor inconclusive, Vaccinia mCherry 11µM* and HCMV inh -17.
For CCCCCOc1c(Cl)cc(C(=O)N(Cc2ccc(C)o2)C2CCS(=O)(=O)C2)cc1Cl (stereo not given) the results were Vaccinia Venus -11%, MARV entry inh -25%[46.1 µM], LASV entry inh -14%[46.1 µM], Vaccinia mCherry inactive and HCMV inh 30.
Cc1cc(C2=CC(=O)C[C@H](c3ccc(F)cc3)C2)ccc1F was read as Vaccinia Venus -17%, Vaccinia mCherry -19% and HCMV inh -62*.
For COc1cc(C2C3=C(COC3=O)Oc3cc4c(cc32)OCO4)cc(OC)c1OC (stereo not given) the results were Vaccinia Venus inconclusive, MARV entry inh inconclusive, LASV entry inh inconclusive, HCV inhibitor inconclusive, Vaccinia mCherry inconclusive and HCMV inh -84*.
CCOc1ccc(NC(=O)CSC2=Nc3ccccc3C3=NC(Cc4ccccc4)C(=O)N23)cc1 (stereo not given) was read as Vaccinia Venus -13%, LASV entry inh -29%[46.1 µM], Vaccinia mCherry -23% and HCMV inh 44.
Screening NCCC(O)C(=O)NC1C[C@@H](N)[C@H](O[C@@H]2OC(CN)C(O)C(O)C2O)C(O)[C@H]1O[C@H]1OC(CO)C(O)C(N)C1O (stereo not given in full) returned Vaccinia Venus -11% and Vaccinia mCherry -7%.
`Cc1cccc2cc3c(N)c(C(=O)Nc4ccc(N5CCOCC5)cc4)sc3nc12` gave Vaccinia Venus -12%, MARV entry inh inconclusive, LASV entry inh 13µM*, HCV inhibitor 4µM*, Vaccinia mCherry inactive and HCMV inh -19.
`CCOC(=O)c1cccn1C1C(=O)N(Cc2ccc(Cl)nc2)c2c(F)cccc21` (stereo not given) gave HCMV inh -5.
